Compound activity: PubChem BioAssay, several laboratories
PostGolgi yeast: growth inhibition of a yeast mutant, post-Golgi transport screen. post-Golgi transport phenotypic cell assay. inhibition, % at 10 µM. hit rate 0.9% among 98,000. AID 739;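 note: yeast cells grown in 1536-well plates; yeast grown about 18 h at 30C before absorbance read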
CYP2C9 activ: activators of human CYP2C9. P11712. recombinant CYP2C9, luciferin-H conversion, luminescence; hits give high values; factor 1 = untreated enzyme, 0 = blocked. activation factor at 5 µM. hit rate 1.4% among 96,000. AID 1024;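 active = activation factor of 2 or more for CYP2C9 at a 5 µM dose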;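 note: 0 = sulfaphenazole-blocked wells and 1 = vehicle-only wells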
Target sequence (P11712 whole entry, looked up): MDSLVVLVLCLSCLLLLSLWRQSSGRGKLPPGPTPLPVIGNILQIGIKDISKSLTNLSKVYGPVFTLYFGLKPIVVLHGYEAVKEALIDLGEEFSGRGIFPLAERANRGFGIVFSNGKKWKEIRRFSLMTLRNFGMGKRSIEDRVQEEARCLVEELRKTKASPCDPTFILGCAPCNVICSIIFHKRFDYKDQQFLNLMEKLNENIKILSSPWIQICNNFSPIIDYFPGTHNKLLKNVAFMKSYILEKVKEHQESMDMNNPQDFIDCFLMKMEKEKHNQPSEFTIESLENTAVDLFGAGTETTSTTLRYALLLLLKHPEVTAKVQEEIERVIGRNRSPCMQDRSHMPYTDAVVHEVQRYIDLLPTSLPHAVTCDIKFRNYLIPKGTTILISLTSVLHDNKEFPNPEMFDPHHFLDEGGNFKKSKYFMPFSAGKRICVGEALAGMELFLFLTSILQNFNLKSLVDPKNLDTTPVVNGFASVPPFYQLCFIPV
CYP2C19 inhib: inhibitors of human CYP2C19. inhibition, % at 5 µM. AID 778. hit rate 21% among 96,000. CYP2C19 Supersomes, luciferin-H EGE luminescence, 30 min;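 active = CYP2C19 inhibition above a set limit at 5 µM in the primary screen, cut at about 50% in these data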;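 note: plate controls were negative control wells for no effect and 2.5 mM tranylcypromine positive control for full effect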
CYP2C9 inh: human CYP2C9 inhibition. P11712. CYP2C9 Supersomes, luciferin-H conversion, luminescence. inhibition, % at 5 µM. hit rate 20% among 96,000. AID 777;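 active = blocking of liver enzyme CYP2C9 beyond about 50% at 5 µM, limit read from the data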
PostGolgi ctrl: yeast control strain growth, post-Golgi counter-screen; efflux-deficient yeast background strain, growth absorbance A615, 16 h; inhibition, % at 10 µM; hit rate 5% among 98,000
CYP2C19 act: cytochrome P450 2C19 (human) activation | activation factor at 5 µM | P33261 | 96,000 tested, under 10 active | AID 1025 | recombinant CYP2C19, luciferin-H EGE luminescence; hits give high values; 0 = fully inhibited enzyme, 1 = untreated enzyme;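 active = activation factor of at least 2 at 5 µM in the primary screen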;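 note: 0 = wells with 2.5 mM tranylcypromine and 1 = vehicle-only wells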
* = called active by the depositor. In the library only some 32% were active in any assay of this set; here they are far more common. Cut-off read from the data, not from the text of the source, unless noted: active = inhibition above about 30%; inactive = the rest.

O=C(Cc1cccs1)NCCn1ccc2ccccc21 was read as PostGolgi yeast -6, CYP2C9 activ 0.8, CYP2C19 inhib 73*, CYP2C9 inh 18, PostGolgi ctrl 36* and CYP2C19 act 0.3.
For CN(CC(=O)NC1CCCCC1)S(=O)(=O)c1cccc2nsnc12 the results were PostGolgi yeast -2, CYP2C9 activ 1.1, CYP2C19 inhib -7, CYP2C9 inh -7, PostGolgi ctrl 5 and CYP2C19 act 1.1.
CCOC(=O)CSc1cn2c(n1)CCC2 was read as PostGolgi yeast 1 and PostGolgi ctrl 10.
For O=c1c2ccccc2c(/C=N/n2cnnc2)c(O)n1-c1ccccc1 the results were PostGolgi yeast -6, CYP2C9 activ 0.4, CYP2C19 inhib 6, CYP2C9 inh 61*, PostGolgi ctrl 11 and CYP2C19 act 0.9.
Cn1cccc1C(=O)c1ccc(Cl)cc1Cl was read as PostGolgi yeast 6, CYP2C9 activ 0.8, CYP2C19 inhib 13, CYP2C9 inh 17, PostGolgi ctrl 5 and CYP2C19 act 0.9.
O=C(c1ccccc1C(=O)N1CCN(c2ccccc2)CC1)N1CCN(c2ccccc2)CC1 was read as PostGolgi yeast 8, CYP2C9 activ 0.3, CYP2C19 inhib 32, CYP2C9 inh 70*, PostGolgi ctrl 9 and CYP2C19 act 0.7.
COc1ccc(/C=C2\CCc3ccccc3C2=O)cc1Cn1cccn1 was read as PostGolgi yeast 21, CYP2C9 activ 0.5, CYP2C19 inhib 78*, CYP2C9 inh 49, PostGolgi ctrl 19 and CYP2C19 act 0.2.
`O=C(Nc1ccc2ccccc2c1)c1cnccn1` gave PostGolgi yeast -1, CYP2C9 activ 1.2, CYP2C19 inhib 56*, CYP2C9 inh -22, PostGolgi ctrl 0 and CYP2C19 act 0.4.
For Cc1ccc(NC(=O)CCn2cccc2)cc1 the results were PostGolgi yeast 13, CYP2C9 activ 0.6, CYP2C19 inhib 92*, CYP2C9 inh 37, PostGolgi ctrl 20 and CYP2C19 act 0.1.
Screening CCN(CC)S(=O)(=O)c1ccc(N2CCCC2)c(C(=O)OCC(=O)/C(C#N)=C(\C)N)c1 returned PostGolgi yeast -3, CYP2C9 activ 0.2, CYP2C19 inhib 80*, CYP2C9 inh 82*, PostGolgi ctrl 9 and CYP2C19 act 0.2.
Cn1c(=O)[nH]c(=O)c2c1nc(NCCCn1ccnc1)n2Cc1ccc(F)cc1 was read as PostGolgi yeast -9, CYP2C9 activ 0.2, CYP2C19 inhib 68*, CYP2C9 inh 78*, PostGolgi ctrl 7 and CYP2C19 act 0.3.
Cc1ccc(C(C(=O)NC2CCCC2)N(C(=O)Cc2cccs2)c2ccc3c(c2)OCCO3)cc1 (stereo not drawn) was read as PostGolgi yeast 23, CYP2C9 activ 0.9, CYP2C19 inhib 15, CYP2C9 inh 14, PostGolgi ctrl 1 and CYP2C19 act 0.9.
Screening C=CCn1c(O)c(CN2CCOCC2)c(C)c(C#N)c1=O returned CYP2C9 activ 0.9, CYP2C19 inhib -1, CYP2C9 inh 8 and CYP2C19 act 1.
For Cc1cc(=O)[nH]c(SCC(=O)Nc2ccccc2C#N)c1C#N the results were PostGolgi yeast 2, CYP2C9 activ 0.3, CYP2C19 inhib 64*, CYP2C9 inh 71*, PostGolgi ctrl 4 and CYP2C19 act 0.4.
Cc1ccc2c(Cl)cc(Cl)c(OCC(=O)Nc3cc(C)on3)c2n1 was read as PostGolgi yeast -8, CYP2C9 activ 1.9, CYP2C19 inhib 50*, CYP2C9 inh -89, PostGolgi ctrl 1 and CYP2C19 act 0.5.
Screening COc1cccc(NS(=O)(=O)Cc2ccccc2)c1 returned PostGolgi yeast 7, CYP2C9 activ 0.9, CYP2C19 inhib 49, CYP2C9 inh 8, PostGolgi ctrl 0 and CYP2C19 act 0.5.
Screening CCOC(=O)c1cc(-c2cc3ccccc3o2)nc2c1c(=O)[nH]c(=O)n2CCOC returned PostGolgi yeast -6, CYP2C9 activ 0.9, CYP2C19 inhib 20, CYP2C9 inh 8, PostGolgi ctrl 1 and CYP2C19 act 0.8.
CCN(CC)CCCN1C(=O)C(=O)/C(=C(/O)c2ccc3c(c2)CC(C)O3)C1c1cccnc1 (stereo not drawn) was read as CYP2C9 activ 1.2, CYP2C19 inhib -6, CYP2C9 inh -17 and CYP2C19 act 1.1.
`O=[N+]([O-])c1ccc(Cl)c(/C=N/N2CCN(Cc3ccccc3Cl)CC2)c1` gave PostGolgi yeast -6, CYP2C9 activ 2.1*, CYP2C19 inhib 19, CYP2C9 inh -108, PostGolgi ctrl 17 and CYP2C19 act 0.8.
Screening COc1cc(-c2cc(N)n(S(=O)(=O)c3ccc(F)cc3)n2)cc(OC)c1OC returned PostGolgi yeast 2, CYP2C9 activ 0.2, CYP2C19 inhib 79*, CYP2C9 inh 82*, PostGolgi ctrl 11 and CYP2C19 act 0.2.
`O=C1CCC(=O)N1OCCCCOc1ccccc1` gave PostGolgi yeast -1 and PostGolgi ctrl 9.
Screening Cc1[nH]c2ccccc2c1[C@H]1[C@@H](CC#N)C1(C)C returned PostGolgi yeast 6, CYP2C9 activ 0.7, CYP2C19 inhib 48, CYP2C9 inh 28, PostGolgi ctrl 15 and CYP2C19 act 0.5.
Screening Cc1ccc(NC(=O)CCSCCC(=O)Nc2ccc(C)c(C)c2)cc1C returned PostGolgi yeast -7, CYP2C9 activ 0.6, CYP2C19 inhib 33, CYP2C9 inh 42, PostGolgi ctrl -4 and CYP2C19 act 0.7.
CCn1c2ccccc2c2cc(C3N=C(N)Nc4nc5ccccc5n43)ccc21 (stereo not drawn) was read as PostGolgi yeast 9, CYP2C9 activ 1.1, CYP2C19 inhib 7, CYP2C9 inh -7, PostGolgi ctrl 5 and CYP2C19 act 0.9.
For COc1cc(NC(=O)c2cccs2)c(C(=O)OCC(=O)NC(C)c2ccccc2)cc1OC (stereo not drawn) the results were PostGolgi yeast 6, CYP2C9 activ 0.1, CYP2C19 inhib 64*, CYP2C9 inh 90*, PostGolgi ctrl 30* and CYP2C19 act 0.4.
For CCC(=O)Nc1c(OC(=O)CC)ccc2c(C)cc(=O)oc12 the results were PostGolgi yeast 2 and PostGolgi ctrl 5.
Screening COc1ccc(-c2ccc(C#N)c(SCC(=O)Nc3sc4c(c3C#N)CCC4)n2)cc1OC returned PostGolgi yeast -12, CYP2C9 activ 0, CYP2C19 inhib 42, CYP2C9 inh 98*, PostGolgi ctrl -3 and CYP2C19 act 0.6.
CN(C)c1ccc(NC(=O)c2cccc(N3C(=O)C4C5C=CC(C5)C4C3=O)c2)cc1 (stereo not drawn) was read as PostGolgi yeast 1 and PostGolgi ctrl 6.
`CCOC(=O)Cc1csc(NS(=O)(=O)c2ccc(F)cc2)n1` gave PostGolgi yeast -5, CYP2C9 activ 0.5, CYP2C19 inhib 2, CYP2C9 inh 50*, PostGolgi ctrl 6 and CYP2C19 act 1.
